Assay results reported in PubChem BioAssay (Tox21).
Results filed as inconclusive are left out. The source made the active and inactive calls. Unless noted, the call rests on the fitted dose curve; in most records, active means well fitted curve in the direction sought with a large enough effect in the repeat runs; inconclusive means weak or mixed curves; inactive means no such curve, though single readings can be large; an effect the other way counts as inactive or inconclusive.

Key:
[1] = qHTS assay to identify aromatase inhibitors - cell viability counter screen (AID 743084);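 further: cells stimulated with testosterone during compound exposure; nearly all actives have a fitted effect of over 55% in size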
[2] = qHTS assay to identify small molecule that activate the aryl hydrocarbon receptor (AhR) signaling pathway - cell viability counter screen (AID 743086);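 further: HepG2 liver cells carrying the AhR DRE luciferase reporter; series mostly up to about 70 µM; nearly all actives have a fitted effect of over 45% in size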
Summary of the method: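 Cytotoxicity counter screen: CellTiter-Fluor signal (30 min, 37 C) in 4000 HepG2 cells/well carrying the DRE-luciferase reporter, following 24 h compound exposure at 37 C.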

[3] = target: Peroxisome proliferator-activated receptor gamma (Homo sapiens) (UniProt P37231); assay: qHTS assay to identify small molecule agonists of the peroxisome proliferator-activated receptor gamma (PPARg) signaling pathway (AID 743094; active means well fitted activation curve with a large enough effect in the signal ratio in the repeat runs, not every such curve was filed as active; the % refers to the signal ratio)
Summary of the method: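 Agonism was assessed in a beta-lactamase reporter system, HEK293H cells with a stably integrated UAS-bla construct under PPARg control; the 17 h treatment at 37C preceded a 1 h room-temperature FRET substrate read.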

[4] = target: Peroxisome proliferator-activated receptor gamma (Homo sapiens) (UniProt P37231); assay: qHTS assay to identify small molecule antagonists of the peroxisome proliferator-activated receptor gamma (PPARg) signaling pathway (AID 743191; calls by dose curve; further: series mostly up to about 63 µM; nearly all actives have a fitted effect of over 30% in size)
Summary of the method: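 Beta-lactamase reporter under UAS control in HEK293H PPARg-bla cells; compound treatment 17 h at 37C. Read-out: fluorescence intensity after 1 h room-temperature incubation with LiveBLAzer B/G FRET substrate.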

[5] = qHTS assay to identify small molecule antagonists of the peroxisome proliferator-activated receptor gamma (PPARg) signaling pathway - cell viability counter screen (AID 743194); further: nearly all actives have a fitted effect of over 55% in size
Summary of the method: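 Viability was measured as CellTiter-Glo luminescence in GeneBLAzer PPARg UAS-bla HEK293H cells. These cells had been exposed 17 h at 37 C to compounds together with rosiglitazone at 50 nM final, with the beta-lactamase readout taken in the same wells.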

[6] = qHTS assay for small molecule agonists of the antioxidant response element (ARE) signaling pathway (AID 743202; active means well fitted activation curve with a large enough effect in the signal ratio in the repeat runs, not every such curve was filed as active; the % refers to the signal ratio)
Summary of the method: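 After 16 hours of compound treatment at 37 C, HepG2 cells with a stably integrated ARE-driven beta-lactamase reporter were loaded 2 hours at room temperature with LiveBLAzer B/G FRET substrate and fluorescence intensity measured.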

[7] = qHTS assay for small molecule agonists of the antioxidant response element (ARE) signaling pathway - cell viability counter screen (AID 743203; calls by dose curve; further: nearly all actives have a fitted effect of over 55% in size)
Summary of the method: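 ATP content via CellTiter-Glo luminescence served as the viability measure. Cells: ARE-bla HepG2, 2,000 per well. Exposure: 16 hrs, 37C/5% CO2.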

[8] = qHTS assay for small molecule activators of the heat shock response signaling pathway - cell viability counter screen (AID 743209); further: nearly all actives have a fitted effect of over 50% in size
Summary of the method: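 Compounds dissolved in DMSO were added to overnight-plated HSE-bla HeLa cells and left 5 h at 37 C. Cell viability was quantified by luminescence using CellTiter-Glo.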

[9] = qHTS assay for small molecule activators of the heat shock response signaling pathway (AID 743210; active means well fitted activation curve with a large enough effect in the signal ratio in the repeat runs, with a control signal flat, not every such curve was filed as active; the % refers to the signal ratio; further: series mostly up to about 63 µM)
Summary of the method: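 Compound exposure lasted 5 h at 37 C in HeLa cells carrying a heat-shock-element-driven beta-lactamase reporter. Read-out: fluorescence intensity after 2.5 h room-temperature loading with LiveBLAzer B/G FRET substrate.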

[10] = qHTS assay to identify small molecule agonists of the peroxisome proliferator-activated receptor delta (PPARd) signaling pathway - cell viability counter screen (AID 743211); further: nearly all actives have a fitted effect of over 55% in size
Summary of the method: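 In the same wells used for beta-lactamase reporter measurement, cytotoxicity is scored by CellTiter-Glo. HEK293H PPARd-bla cells receive compound for 17 h at 37C following a 5 h settling period.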

[11] = target: Peroxisome proliferator-activated receptor delta (Homo sapiens) (UniProt Q03181); assay: qHTS assay to identify small molecule agonists of the peroxisome proliferator-activated receptor delta (PPARd) signaling pathway (AID 743212; calls by dose curve)
Summary of the method: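 Beta-lactamase reporter readout: a ratiometric FRET signal from the LiveBLAzer substrate after 2 h at room temperature. Compound exposure at 37 °C in PPARδ-bla HEK293H cells driven by an upstream activator sequence.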

[12] = target: Peroxisome proliferator-activated receptor delta (Homo sapiens) (UniProt Q03181); assay: qHTS assay to identify small molecule antagonists of the peroxisome proliferator-activated receptor delta (PPARd) signaling pathway (AID 743215; active means well fitted inhibition curve with a large enough effect in the signal ratio in the repeat runs, not every such curve was filed as active; the % refers to the signal ratio;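 further: cells stimulated with agonist L165041 at 300 nM final during compound exposure; series mostly up to about 62 µM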)
Summary of the method: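 Here, a reporter line (HEK293H, beta-lactamase under a UAS) measures PPARd signaling. Compounds are tested against agonist L165041 at 300 nM final concentration over 17 h at 37 C, with fluorescence read after substrate.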

[13] = target: Bile acid receptor (Homo sapiens) (UniProt Q96RI1); assay: qHTS assay to identify small molecule antagonists of the farnesoid-X-receptor (FXR) signaling pathway (AID 743217; active means well fitted inhibition curve with a large enough effect in the signal ratio in the repeat runs, not every such curve was filed as active; the % refers to the signal ratio)
Summary of the method: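 Test compounds are pin-transferred onto FXR-bla HEK 293T cells, then chenodeoxycholic acid is added at 50 uM final. After 16 h at 37 °C, LiveBLAzer B/G substrate is applied for 2 h at room temperature and fluorescence read.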

[14] = qHTS assay to identify small molecule agonists of the farnesoid-X-receptor (FXR) signaling pathway - cell viability counter screen (AID 743218); further: nearly all actives have a fitted effect of over 45% in size
Summary of the method: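 Quantitative HTS counter screen measuring ATP-based viability via CellTiter-Glo luminescence in HEK 293T cells carrying a UAS-driven beta-lactamase reporter, after 16 h compound exposure at 37 C.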

[15] = qHTS assay to identify small molecule antagonists of the farnesoid-X-receptor (FXR) signaling pathway - cell viability counter screen (AID 743221; active means well fitted cell-killing curve with a large enough effect in the repeat runs, not every such curve was filed as active; further: nearly all actives have a fitted effect of over 50% in size)
Summary of the method: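 Here viability was scored by luminescence after CellTiter-Glo addition to wells already read for beta-lactamase. Prior treatment: compound plus CDCA (50 uM final), 16 h, 37 C, HEK 293T FXR-bla cells.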

[16] = target: Vitamin D3 receptor (Homo sapiens) (UniProt P11473); assay: qHTS assay to identify small molecule agonists of the vitamin D receptor (VDR) signaling pathway (AID 743222; calls by dose curve)
Summary of the method: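 Tox21 cell reporter format: VDR-bla line, 16 h compound exposure in 5% CO2 at 37C, then fluorescence intensity after 2 h with LiveBLAzer B/G FRET substrate.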

[17] = target: Vitamin D3 receptor (Homo sapiens) (UniProt P11473); assay: qHTS assay to identify small molecule antagonists of the vitamin D receptor (VDR) signaling pathway (AID 743223; active means well fitted inhibition curve with a large enough effect in the signal ratio in the repeat runs, not every such curve was filed as active; the % refers to the signal ratio)
Summary of the method: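 Inhibition of agonist-driven VDR signalling is scored in VDR-bla cells: 3 nM final 1alpha,25-dihydroxyvitamin D3 plus compound, 16 h at 37C, then beta-lactamase detection by FRET substrate fluorescence after 2 h.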

[18] = target: Aryl hydrocarbon receptor (Homo sapiens) (UniProt P35869); assay: qHTS assay to identify small molecule that activate the aryl hydrocarbon receptor (AhR) signaling pathway (AID 743085);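 further: HG2L7.5c1 human HepG2 liver cells with stably integrated DRE-driven firefly reporter; series mostly up to about 70 µM; nearly all actives have a fitted effect of over 15% in size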
Summary of the method: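 Stably transfected human liver carcinoma cells (HG2L7.5c1; 20 DRE-firefly luciferase) were incubated 5 h, dosed, and kept 24 h at 37C. Agonism was scored from increased luciferase luminescence.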

[19] = qHTS assay to identify small molecule antagonists of the peroxisome proliferator-activated receptor delta (PPARd) signaling pathway - cell viability counter screen (AID 743213); further: nearly all actives have a fitted effect of over 50% in size
Summary of the method: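 Luminescence from CellTiter-Glo, added after the bla read and incubated 30 min at room temperature, gives viability of HEK293H PPARd-bla cells exposed to compounds for 17 h at 37 C with 300 nM L165041.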

[20] = target: Bile acid receptor (Homo sapiens) (UniProt Q96RI1); assay: qHTS assay to identify small molecule agonists of the farnesoid-X-receptor (FXR) signaling pathway (AID 743220; active means well fitted activation curve with a large enough effect in the signal ratio in the repeat runs, not every such curve was filed as active; the % refers to the signal ratio)
Summary of the method: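 FXR-UAS-bla HEK 293T cells carrying a UAS-driven beta-lactamase reporter were plated for 5 h at 37C/5% CO2, then exposed to DMSO-dissolved Tox21 10K compounds for 16 h at 37C. A LiveBLAzer B/G FRET substrate was loaded for 2 h at room temperature before fluorescence reading.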
On the % scale 0 is the no-effect control and ±100 the full control effect.

Sequence of Peroxisome proliferator-activated receptor gamma (Homo sapiens) (P37231 whole entry, looked up): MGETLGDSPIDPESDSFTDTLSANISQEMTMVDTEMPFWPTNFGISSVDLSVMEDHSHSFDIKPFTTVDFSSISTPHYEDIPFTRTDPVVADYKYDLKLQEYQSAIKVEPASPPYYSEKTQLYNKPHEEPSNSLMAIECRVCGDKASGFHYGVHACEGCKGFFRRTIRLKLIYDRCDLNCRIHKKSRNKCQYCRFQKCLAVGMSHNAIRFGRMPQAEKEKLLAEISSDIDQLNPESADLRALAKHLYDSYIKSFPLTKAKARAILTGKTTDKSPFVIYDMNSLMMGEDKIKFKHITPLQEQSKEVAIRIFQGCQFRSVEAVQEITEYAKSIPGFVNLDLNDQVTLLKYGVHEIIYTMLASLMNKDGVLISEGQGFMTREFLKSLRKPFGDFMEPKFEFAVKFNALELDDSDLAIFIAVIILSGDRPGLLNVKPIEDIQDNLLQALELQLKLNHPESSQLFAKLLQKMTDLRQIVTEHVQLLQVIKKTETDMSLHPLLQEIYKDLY
Sequence of Vitamin D3 receptor (Homo sapiens) (P11473 whole entry, looked up): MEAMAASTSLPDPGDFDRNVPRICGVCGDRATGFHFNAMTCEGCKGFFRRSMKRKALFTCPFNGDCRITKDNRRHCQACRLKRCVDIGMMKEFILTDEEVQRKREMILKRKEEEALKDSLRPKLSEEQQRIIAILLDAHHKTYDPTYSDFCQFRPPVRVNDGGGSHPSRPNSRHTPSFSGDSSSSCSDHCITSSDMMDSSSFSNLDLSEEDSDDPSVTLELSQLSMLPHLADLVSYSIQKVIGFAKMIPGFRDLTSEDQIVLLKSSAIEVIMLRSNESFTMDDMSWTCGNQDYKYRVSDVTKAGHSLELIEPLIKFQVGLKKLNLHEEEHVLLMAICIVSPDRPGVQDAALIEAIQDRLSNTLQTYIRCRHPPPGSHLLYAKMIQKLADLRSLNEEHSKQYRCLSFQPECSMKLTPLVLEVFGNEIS
Sequence of Peroxisome proliferator-activated receptor delta (Homo sapiens) (Q03181 whole entry, looked up): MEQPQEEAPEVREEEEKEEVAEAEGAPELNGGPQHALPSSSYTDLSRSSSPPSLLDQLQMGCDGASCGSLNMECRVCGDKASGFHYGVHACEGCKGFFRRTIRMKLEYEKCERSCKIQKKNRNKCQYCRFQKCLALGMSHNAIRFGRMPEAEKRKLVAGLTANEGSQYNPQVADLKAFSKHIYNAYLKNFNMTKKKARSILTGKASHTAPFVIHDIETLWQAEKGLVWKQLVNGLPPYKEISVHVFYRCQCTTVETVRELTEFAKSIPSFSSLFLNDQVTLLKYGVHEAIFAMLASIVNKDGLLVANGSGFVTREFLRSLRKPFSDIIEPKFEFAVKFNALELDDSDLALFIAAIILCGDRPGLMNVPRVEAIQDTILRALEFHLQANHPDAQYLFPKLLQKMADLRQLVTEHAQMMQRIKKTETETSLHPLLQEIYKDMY
Sequence of Bile acid receptor (Homo sapiens) (Q96RI1 whole entry, looked up): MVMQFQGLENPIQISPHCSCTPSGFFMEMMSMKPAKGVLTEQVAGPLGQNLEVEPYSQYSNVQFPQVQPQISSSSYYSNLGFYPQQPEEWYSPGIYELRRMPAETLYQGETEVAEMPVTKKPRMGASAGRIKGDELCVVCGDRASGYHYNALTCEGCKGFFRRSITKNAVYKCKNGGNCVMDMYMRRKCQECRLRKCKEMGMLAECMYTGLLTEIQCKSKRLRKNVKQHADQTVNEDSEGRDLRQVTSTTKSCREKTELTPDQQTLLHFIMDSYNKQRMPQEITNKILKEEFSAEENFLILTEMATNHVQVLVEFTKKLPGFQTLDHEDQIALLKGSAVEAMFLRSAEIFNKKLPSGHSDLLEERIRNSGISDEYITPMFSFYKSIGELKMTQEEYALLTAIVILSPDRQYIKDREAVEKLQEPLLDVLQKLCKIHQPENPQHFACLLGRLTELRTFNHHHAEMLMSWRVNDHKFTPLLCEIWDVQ
Sequence of Aryl hydrocarbon receptor (Homo sapiens) (P35869 whole entry, looked up): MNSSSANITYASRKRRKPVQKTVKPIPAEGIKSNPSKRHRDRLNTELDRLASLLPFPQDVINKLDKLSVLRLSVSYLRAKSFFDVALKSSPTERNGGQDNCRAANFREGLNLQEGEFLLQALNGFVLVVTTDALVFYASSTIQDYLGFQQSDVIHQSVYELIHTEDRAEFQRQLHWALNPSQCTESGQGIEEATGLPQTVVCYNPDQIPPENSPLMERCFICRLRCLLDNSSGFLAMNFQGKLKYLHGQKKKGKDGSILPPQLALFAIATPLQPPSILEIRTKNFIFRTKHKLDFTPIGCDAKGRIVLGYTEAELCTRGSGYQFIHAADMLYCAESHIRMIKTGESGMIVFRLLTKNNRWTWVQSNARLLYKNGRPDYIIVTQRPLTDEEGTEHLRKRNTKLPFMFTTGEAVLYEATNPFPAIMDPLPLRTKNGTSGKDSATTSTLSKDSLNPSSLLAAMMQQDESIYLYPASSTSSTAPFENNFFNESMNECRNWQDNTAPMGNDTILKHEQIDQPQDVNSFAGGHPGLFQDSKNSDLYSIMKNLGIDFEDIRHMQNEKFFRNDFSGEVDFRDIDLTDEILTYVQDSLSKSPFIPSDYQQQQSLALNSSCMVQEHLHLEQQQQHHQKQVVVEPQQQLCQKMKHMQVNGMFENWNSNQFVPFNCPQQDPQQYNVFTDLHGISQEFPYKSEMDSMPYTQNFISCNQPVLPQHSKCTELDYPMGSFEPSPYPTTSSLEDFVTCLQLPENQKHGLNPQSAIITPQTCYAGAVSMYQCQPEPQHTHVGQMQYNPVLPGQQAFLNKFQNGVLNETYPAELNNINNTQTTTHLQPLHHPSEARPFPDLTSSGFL

CNC(=O)NC
inactive: Potency [1] | Potency [2] | outcome [3] | Potency [4] | outcome [5] | Potency [6] | outcome [7] | outcome [8] | outcome [9] | outcome [10] | outcome [11] | outcome [12] | outcome [13] | Potency [14] | outcome [15] | outcome [16] | outcome [17]

CC(=O)OC(C)c1ccccc1 (stereo unspecified)
inactive: Potency [1] | Potency [18] | outcome [3] | outcome [5] | Potency [6] | outcome [7] | outcome [8] | outcome [9] | outcome [10] | Potency [14] | outcome [15] | outcome [16]

CN[C@@H]1[C@H](O)[C@H](NC)[C@H]2O[C@@]3(O)C(=O)C[C@@H](C)O[C@H]3O[C@@H]2[C@H]1O
inactive: Potency [1] | Potency [2] | outcome [3] | Potency [4] | outcome [5] | Potency [6] | outcome [7] | outcome [8] | outcome [9] | outcome [10] | outcome [19] | outcome [13] | Potency [14] | outcome [15] | outcome [16] | outcome [17]

C=CC(C)(O)CC/C=C(\C)CC (stereo unspecified)
inactive: Potency [1] | Potency [2] | outcome [3] | Potency [4] | outcome [5] | Potency [6] | outcome [7] | outcome [8] | outcome [9] | outcome [10] | outcome [11] | outcome [19] | outcome [15] | outcome [16] | outcome [17]

CCCCCCCCCCCCCCCCI
inactive: Potency [1] | Potency [2] | outcome [3] | Potency [4] | outcome [5] | Potency [6] | outcome [7] | outcome [8] | outcome [9] | outcome [11] | outcome [19] | outcome [13] | Potency [14] | outcome [15] | outcome [16] | outcome [17]

O=CO
inactive: activity change, negative = cytotoxicity [1] -4.37% [at 8.47 µM] | activation [18] 0.579% [at 8.47 µM] | activity change, negative = cytotoxicity [5] 15.3% [at 5.95 µM] | activation [6] -2.02% [at 8.36 µM] | activity change, negative = cytotoxicity [8] 8.14% [at 5.95 µM] | activity change, negative = cytotoxicity [10] 1.94% [at 5.95 µM] | viability change, negative = cytotoxic [19] 11.9% [at 6.26 µM] | activity change, negative = inhibition [13] -0.433% [at 5.95 µM] | viability change, negative = cytotoxic [14] 0.465% [at 5.95 µM] | activation [20] -0.16% [at 5.95 µM] | activity change, negative = cytotoxicity [15] -2.88% [at 5.95 µM] | activation [16] -1.04% [at 6.01 µM] | activity change, negative = inhibition [17] 3.44% [at 6.95 µM]

C[C@H](CCC(=O)O)[C@H]1CC[C@H]2[C@@H]3[C@H](O)C[C@@H]4C[C@H](O)CC[C@]4(C)[C@H]3C[C@H](O)[C@]12C
inactive: Potency [1] | Potency [2] | outcome [3] | Potency [4] | outcome [5] | Potency [6] | outcome [8] | outcome [9] | outcome [10] | outcome [19] | outcome [13] | Potency [14] | outcome [20] | outcome [15]

C[C@H](CCC(=O)NCC(=O)O)[C@H]1CC[C@H]2[C@@H]3[C@H](O)C[C@@H]4C[C@H](O)CC[C@]4(C)[C@H]3C[C@H](O)[C@]12C
inactive: Potency [1] | Potency [18] | outcome [3] | Potency [4] | outcome [5] | outcome [7] | outcome [8] | outcome [9] | outcome [10] | outcome [19] | outcome [13] | Potency [14] | outcome [20] | outcome [15] | outcome [16] | outcome [17]

CCCOCCOCCOCCO
inactive: Potency [1] | Potency [18] | outcome [3] | Potency [4] | Potency [6] | outcome [7] | outcome [8] | outcome [9] | outcome [10] | outcome [11] | outcome [12] | outcome [13] | outcome [15] | outcome [16]

O=[Si]=O
inactive: Potency [1] | Potency [2] | outcome [3] | Potency [4] | outcome [5] | Potency [6] | outcome [7] | outcome [8] | outcome [10] | outcome [19] | Potency [14] | outcome [15] | outcome [16] | outcome [17]

BrC/C=C/CBr
inactive: Potency [1] | Potency [18] | outcome [3] | Potency [4] | outcome [5] | outcome [7] | outcome [8] | outcome [9] | outcome [10] | outcome [11] | outcome [19] | outcome [12] | outcome [13] | Potency [14] | outcome [15]

CC(=O)OC(C(=O)c1ccccc1)c1ccccc1 (stereo unspecified)
inactive: Potency [1] | Potency [18] | outcome [3] | Potency [4] | outcome [5] | Potency [6] | outcome [8] | outcome [9] | outcome [10] | outcome [11] | outcome [19] | outcome [13] | Potency [14] | outcome [15]

O=C(O)c1ccccc1C(=O)OCc1ccccc1
inactive: Potency [1] | Potency [18] | outcome [3] | Potency [4] | outcome [5] | Potency [6] | outcome [7] | outcome [8] | outcome [10] | outcome [11] | outcome [12] | outcome [13] | Potency [14]

CCCCC(=O)N(C)C
inactive: Potency [1] | Potency [18] | outcome [3] | outcome [5] | Potency [6] | outcome [7] | outcome [8] | outcome [9] | outcome [10] | outcome [11] | outcome [19] | Potency [14] | outcome [15] | outcome [16] | outcome [17]

CCNC(=O)/C=C/c1cccc(Br)c1
inactive: Potency [1] | Potency [2] | outcome [3] | Potency [4] | outcome [5] | Potency [6] | outcome [7] | outcome [8] | outcome [9] | outcome [10] | outcome [11] | outcome [19] | Potency [14] | outcome [15] | outcome [16] | outcome [17]

NS(=O)(=O)c1cc2c(cc1Cl)NC(C(Cl)Cl)NS2(=O)=O (stereo unspecified)
inactive: Potency [1] | Potency [18] | outcome [3] | outcome [5] | outcome [7] | outcome [8] | outcome [9] | outcome [10] | outcome [19] | outcome [13] | Potency [14] | outcome [15] | outcome [16]

OCCCCCCCl
inactive: Potency [1] | Potency [18] | outcome [3] | outcome [5] | Potency [6] | outcome [7] | outcome [8] | outcome [10] | outcome [19] | Potency [14] | outcome [15] | outcome [16] | outcome [17]
